# Compound activity from PubChem BioAssay.
# Shown is part of a subset that was picked to be rich in hits.
# CHX counter: counter-screen hit for Shiga toxin inhibitors, cycloheximide; max response, %; 300,000 compounds, 12% hits; cell reporter, cycloheximide protein synthesis inhibition counterscreen; in the data active means max response mostly above about 13%, no sharp cut-off; inactive means mostly below about 14%; further: read at 38.3 µM for the half of the compounds with a filed dose; 0% is about no effect
# SARS PLpro yeast: blocks SARS-CoV papain-like protease in a yeast assay; 330,000 compounds, 0.19% hits; S. cerevisiae expressing SARS-CoV PLpro, growth rescue; Potency, µM (doses to about 32.9 µM), inactives show top-dose activity, positive = growth rescue, actives largely listed as activators; calls by dose curve; further: potency means the concentration at half of the fitted maximal effect; 0% is about no effect; nearly all actives have a fitted effect of over 55% in size
# AmpC inh no detg: AmpC beta-lactamase inhibition without detergent | AmpC nitrocefin hydrolysis, absorbance 480 nm, 0.0001% Triton | Potency, µM (highest dose often 57.1 µM), inactives show at the highest dose activity change, negative = inhibition, actives largely listed as inhibitors | 330,000 compounds, 0.52% hits;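 further: potency means the concentration at half of the fitted maximal effect; plate controls were no compound for no effect and no enzyme for full effect; nearly all actives have a fitted effect of over 20% in size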
# Target sequence (P00811 whole entry, looked up): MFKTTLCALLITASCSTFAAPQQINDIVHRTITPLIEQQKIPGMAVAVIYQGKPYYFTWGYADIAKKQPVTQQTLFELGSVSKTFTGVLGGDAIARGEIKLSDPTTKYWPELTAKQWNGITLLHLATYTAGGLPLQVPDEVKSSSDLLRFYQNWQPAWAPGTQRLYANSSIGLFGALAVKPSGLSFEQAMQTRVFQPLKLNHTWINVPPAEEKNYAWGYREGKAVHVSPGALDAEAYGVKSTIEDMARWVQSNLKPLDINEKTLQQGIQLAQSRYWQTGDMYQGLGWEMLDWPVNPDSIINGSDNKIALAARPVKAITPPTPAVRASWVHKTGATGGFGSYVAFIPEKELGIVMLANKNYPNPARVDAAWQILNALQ
#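 AmpC (5.3 nM in the dispensed reagent) in 20 mM phosphate pH 7.0 with 0.01% (detergent screen) or 0.0001% Triton X-100 was preincubated with compounds for 15 min at room temperature. Nitrocefin was then added from an 800 uM solution, and hydrolysis was followed at 480 nm.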
# AMA1 RON2 block: AMA1-RON2 (P. falciparum) interaction inhibition; Potency, µM (highest dose often 58.2 µM), without a hit: at the highest dose activity change, negative = inhibition, hits mostly inhibitors; AID 720542; AlphaScreen AMA1-biotinylated RON2 peptide binding; 360,000 compounds, 0.2% hits;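 further: potency means the concentration at half of the fitted maximal effect; 0% = vehicle wells and -100% = peptide control; nearly all actives have a fitted effect of over 45% in size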
#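 AMA1 (3D7) with his tag at 25 nM final met compounds first, then biotinylated RON2 peptide at 25 nM; detection used donor plus acceptor beads, 10 µg/mL apiece, read by AlphaScreen after 30 min at room temperature.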
# Shiga toxin inh: inhibitors of Shiga toxin in Vero cells; inhibition, % at 38.7 µM; 290,000 compounds, 9.2% hits; AID 2315; Vero cells, Shiga toxin protein synthesis inhibition reporter; in the data active means inhibition mostly above about 28%, no sharp cut-off; inactive means mostly below about 43%; further: 0% is about no effect
# AmpC detergent: inhibitors of E. coli AmpC beta-lactamase with detergent | P00811 | AmpC hydrolysis of nitrocefin, absorbance 480 nm, 0.01% Triton | Potency, µM (series often up to 114 µM), for inactives: at the highest dose activity change, negative = inhibition, most hits filed as inhibitors | 370,000 compounds, 0.041% hits | AID 485294;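 further: potency means the concentration at half of the fitted maximal effect; 0% = no-compound wells and -100% = no-enzyme wells; nearly all actives have a fitted effect of over 25% in size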
#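 20 mM phosphate pH 7.0 + 0.01% (detergent screen) or 0.0001% Triton X-100; 5.3 nM AmpC reagent; cpd preinc 15 min RT; nitrocefin (800 uM stock) to start; A480 q20 s × 4 min; Activity was normalised to no-enzyme and no-compound control wells.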
# Numbers without * were called inactive; u = inconclusive; x = not tested or not shown; [ ] = remark or other dose. Unless noted, the call rests on the fitted dose curve; in most records, active means well fitted curve in the direction sought with a large enough effect; inconclusive means small, poorly fitted or top-dose-only effect, or another doubt; inactive means no such curve, though single readings can be large; an effect the other way counts as inactive or inconclusive.
SMILES,CHX counter,SARS PLpro yeast,AmpC inh no detg,AMA1 RON2 block,Shiga toxin inh,AmpC detergent
O=c1cc2nc(-c3ccccc3)nc(SCc3cccc(Br)c3)n2[nH]1,x,x,x,x,x,0%
CNc1ncc(C(=O)c2ccc(Cl)c(Cl)c2)s1,38*,-16%,-14%,-10%,94*,-14%
O=C(CCC(=O)c1ccccc1)NCCOc1ccccc1,0,0%,-1%,10%,20,2%
O=C1c2cccc(Cl)c2C(=O)c2c1cccc2N1CCCC1,x,x,x,6.3µM*,x,x
COc1ccc2c(c1)CCc1cn[nH]c1-2,13*,-3%,-19%,-3%,23,3%
CN1N=C2c3ccccc3CCC2C1c1ccc(Cl)cc1 (stereo not given),35*,0%,-17%,-3%,72*,-12%
CC(=O)N(NC(=O)c1ccc(C)cc1)C1CC(=O)N(c2ccccc2Cl)C1=O (stereo not given),-3,6%,-10%,9%[2.32 µM],-12,1%
CCOc1ccccc1NC(=O)N1CCCC(c2nc(-c3ccc(C)o3)no2)C1 (stereo not given),-2,0%,32%,-14%,-9,-4%
O=C(Nc1cccc(F)c1)NC1CCCCC1,32*,-10%,-22%,2%,96*,u
Brc1ccc(NCc2cccc3ccccc23)nc1,27*,7%,-25%,-8%,31,-9%
Cc1ccc(C)c(NC(=O)CN(C)C(=O)c2sccc2C)c1,x,8%,-9%,-19%,x,0%
CC1=NN(C(=O)c2ccco2)C(O)(c2ccccc2)C1 (stereo not given),45*,-1%,-17%,105%,80*,9%
CCCN(CCC)S(=O)(=O)c1ccc(C(=O)Nc2c(C)n(C)n(-c3ccccc3)c2=O)cc1,-3,-2%,8%,-5%,-4,0%
CC(C)(C)C1=NN(C(=O)c2ccccc2)C(O)(C(C)(C)C)C1 (stereo not given),13*,0%,2%,1%,34*,-14%
Clc1ccc(N/N=C/c2ccncc2)cc1Cl,38*,-86%,-35%,-7%,60*,-13%
Cc1cc2occ(CC(=O)N(C)CC(=O)Nc3c(C)cccc3C)c2cc1C,x,5%,91%,-14%,x,u
CCCc1ccc(OCc2ccc(C(=O)N3CCSCC3)o2)cc1,86*,-3%,30%,-2%,156*,-6%
Nc1nc(CN2CCN(Cc3ccccc3)CC2)nc(Nc2ccccc2)n1,5,-5%,6%,u,-3,u
c1ccc2cc(OCc3nc4ccccc4[nH]3)ccc2c1,49*,-6%,-21%,4%,108*,2%
Cn1cccc1C(=O)C(=O)Nc1ccc(F)c(F)c1,45*,2%,-35%,-11%,82*,-11%
CCOc1ccc(NC(=O)CN(C)C(=O)Cn2c(=O)oc3ccccc32)cc1OCC,x,3%,14%,-1%,x,-7%
CCc1ccccc1OCC(=O)Nc1cccc(S(=O)(=O)NCc2ccco2)c1,x,0%,-17%,-14%,x,u
COc1cc(/C=N/NC(=O)c2ccncc2)ccc1OCC(=O)Nc1ccc(C)c(C)c1,13*,-1%,86%,20%,40,-1%
COc1ccc(N2CCN(C(=O)CSc3n[nH]c(-c4ccccc4)n3)CC2)cc1,x,x,x,x,x,20%
COc1ccc(-n2c(SCC(=O)N3CCOCC3)nnc2C(C)N2CCCCC2)cc1 (stereo not given),-4,2%,3%,-10%,26,0%
SMILES,CHX counter,SARS PLpro yeast,AmpC inh no detg,AMA1 RON2 block,Shiga toxin inh,AmpC detergent
Nc1ccc2nc(COc3ccccc3)[nH]c2c1,9.9*,-6%,-20%,6%,4,1%
COc1ccc(C(c2c(NC(=O)c3ccco3)sc(C)c2C)N2CCOCC2)cc1OC (stereo not given),x,-3%,210%,-2%,x,-16%
CC(=O)Nc1cccc(OC(=O)N2CCOCC2)c1,8,1%,-16%,9%,-18,u
N/C(=N\OC(=O)Cc1ccccc1[N+](=O)[O-])c1ccccn1,49*,0%,-2%,45%,139*,0%
COCCNC(=O)/C(C#N)=C/c1ccc(O)cc1,19*,-6%,-17%,-1%,32,-7%
C#CCN(C[C@@H]1[C@@H](OC(=O)NCCCCCC)[C@@H](OC(=O)NCCCCCC)Cn2c(=O)ccc(=O)n21)S(=O)(=O)c1ccc(C)cc1,x,x,x,1%,x,x
CCn1c(NC(=O)c2ccccc2)nc2ccccc21,31*,-1%,-54%,60%,86*,-12%
Cc1cc(C(=O)CSc2ccccc2)cc(C)c1O,61*,-4%,-22%,7%,71*,-3%
COc1cc(/C=N\NC(=O)c2c(C)nc3cc(C)ccn23)ccc1O,-6,0%,-3%,4%,-17,-2%
Cc1cc(SCC(=O)NC2(C#N)CCCCC2)nc2c(C)cccc12,x,1%,32µM*,5%,x,-15%
Cc1cnc(C(=O)Nc2ccccc2-n2cccc2)cn1,3,-5%,-9%,30%,9,15%
Cn1c(=O)c(Nc2ccc(O)cc2)c2c3c(cccc31)C(=O)c1ccccc1-2,-2,-9%,-59%,25µM*,-5,0%
COc1ccc(OC)c(-n2c(C)cc(C=O)c2C)c1,-4,0%,-8%,-9%,1,4%
Cc1sc(NC(=O)c2sc3nc4c(C)cccc4cc3c2N)c(C#N)c1C,19*,4%,-30%,16%,37*,-6%
O=C(Nc1ccc2c(c1)OCO2)c1cnn2cccnc12,49*,-4%,-15%,-3%,74*,u
CC(C)CC(NC(=O)C1CCC(C)CC1)C(=O)Nc1ccccc1F (stereo not given),7,2%,-18%,12%,12,-15%
Cc1ccc(N2C(=O)C3CCC(c4ccccc4)CC3C2=O)cc1 (stereo not given),1,9%,-24%,-4%,1,u
CCOC(=O)c1sc(SC)nc1N,16*,-2%,-15%[11.4 µM],14%,20,u
Cc1ccc(N(CC(=O)NCc2ccncc2)S(C)(=O)=O)cc1Cl,-4,21%,-7%,-11%,-10,-4%
COC(=O)c1ccc(NC(=O)C2CC3CCC2C3)cc1 (stereo not given),x,x,x,2%,x,x
O=C(COC(=O)c1cc(=O)c2ccccc2o1)Nc1ccc2ccccc2c1,11*,-12%,-9%,2%,-22,-14%
COc1ccc(-n2c(-c3cc(-c4ccccc4)sc3N)n[nH]c2=S)cc1,0,-1%,-37%,89%,-21,4%
